# Reference: PubChem BioAssay (Tox21)
# Results filed as inconclusive are left out. A call without a number means that no potency is given here. Active and inactive are the calls of the source. Unless noted, calls come from the whole dose curve.
# Target: Peroxisome proliferator-activated receptor gamma (Homo sapiens) (UniProt P37231)
# Assay: qHTS assay to identify small molecule agonists of the peroxisome proliferator-activated receptor gamma (PPARg) signaling pathway (AID 743094; active = well fitted activation curve with a large enough effect in the signal ratio in the repeat runs, not every such curve was filed as active; the % refers to the signal ratio)
# Conditions: HEK293H PPARg-UAS-bla, beta-lactamase FRET ratio, 17 h; series mostly up to 57 µM
# Procedure, shortened: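 Following 5 h plating at 37C, PPARg-bla HEK293H cells receive compound or DMSO for 17 h; fluorescence intensity is recorded after LiveBLAzer B/G loading for 1 h at room temperature.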
# Potency is the fitted concentration of half-maximal effect.
# Sequence of Peroxisome proliferator-activated receptor gamma (Homo sapiens) (P37231 whole entry, looked up): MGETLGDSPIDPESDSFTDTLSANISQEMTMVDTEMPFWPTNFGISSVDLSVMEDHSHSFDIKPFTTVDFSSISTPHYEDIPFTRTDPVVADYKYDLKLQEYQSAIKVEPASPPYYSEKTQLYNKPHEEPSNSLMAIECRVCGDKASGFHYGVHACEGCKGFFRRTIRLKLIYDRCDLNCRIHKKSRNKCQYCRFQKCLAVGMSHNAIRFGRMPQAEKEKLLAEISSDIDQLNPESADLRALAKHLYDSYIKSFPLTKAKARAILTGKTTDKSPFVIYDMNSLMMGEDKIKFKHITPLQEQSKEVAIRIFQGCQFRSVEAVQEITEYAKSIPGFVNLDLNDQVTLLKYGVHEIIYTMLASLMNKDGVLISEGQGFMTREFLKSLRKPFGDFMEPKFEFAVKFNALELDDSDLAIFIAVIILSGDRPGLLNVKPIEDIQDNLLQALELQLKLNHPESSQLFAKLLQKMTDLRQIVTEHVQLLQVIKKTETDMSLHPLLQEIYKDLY
row,Compound,Potency
1,COc1cc(-c2ccc(N=C=O)c(OC)c2)ccc1N=C=O,inactive
2,Cc1nc(-c2ccc3c(c2)CCN(CCC2CCC(NC(=O)/C=C/c4ccc(F)cc4)CC2)CC3)no1 (stereo unspecified),24.6 µM (active)
3,NC(=O)NS(=O)(=O)c1ccc(N)cc1,inactive
4,CCC1OCC(COc2ccc(Oc3ccccc3)cc2)O1 (stereo unspecified),inactive
5,OCCCCCCCCCCCCBr,inactive
6,Oc1ccc2cc(SSc3ccc4cc(O)ccc4c3)ccc2c1,inactive
7,CCCCCCCCn1sc(Cl)c(Cl)c1=O,inactive
8,CCCC(=O)OC[C@@H](OC(=O)CCC)[C@@H](OC(=O)CCC)[C@H](Cn1c2nc(=O)[nH]c(=O)c-2nc2cc(C)c(C)cc21)OC(=O)CCC,inactive
9,Cc1cc(O)c(Cl)c(C)c1Cl,inactive
10,CNCc1cc(F)ccc1Oc1ccc(Cl)c(Cl)c1,inactive
11,O=C(OCC1CO1)C1CCCCC1C(=O)OCC1CO1 (stereo unspecified),inactive
12,CCC(Cl)C(Cl)C(Cl)CC(Cl)C(Cl)C(C)Cl (stereo unspecified),inactive
13,CC(=O)SC[C@@H](Cc1ccccc1)C(=O)NCC(=O)OCc1ccccc1,inactive

# Target: Peroxisome proliferator-activated receptor gamma (Homo sapiens) (UniProt P37231)
# Assay: qHTS assay to identify small molecule antagonists of the peroxisome proliferator-activated receptor gamma (PPARg) signaling pathway (AID 743191); note: nearly all actives have a fitted effect of over 30% in size
# Conditions: HEK293H PPARg-UAS-bla, beta-lactamase ratio, antagonist, 17 h; series mostly up to 62.6 µM
# Procedure, shortened: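 Beta-lactamase reporter under UAS control in HEK293H PPARg-bla cells; compound treatment 17 h at 37C. Read-out: fluorescence intensity after 1 h room-temperature incubation with LiveBLAzer B/G FRET substrate.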
row,Compound,Potency
1,CCC1OCC(COc2ccc(Oc3ccccc3)cc2)O1 (stereo unspecified),inactive
2,CCCCCCCCn1sc(Cl)c(Cl)c1=O,49 µM (active)
3,O=[N+]([O-])c1ccccc1Nc1ccccc1,inactive
4,O=C(O)c1c(Cl)cccc1Cl,inactive

# Tested on: not listed separately
# Assay: qHTS assay to identify small molecule antagonists of the peroxisome proliferator-activated receptor gamma (PPARg) signaling pathway - cell viability counter screen (AID 743194; active = well fitted cell-killing curve with a large enough effect in the repeat runs; note: nearly all actives have a fitted effect of over 55% in size)
# Conditions: PPARg-bla HEK293H viability, CellTiter-Glo luminescence, 17 h, co-treated with 50 nM rosiglitazone; series mostly up to 62.6 µM
# Procedure, shortened: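 Viability was measured as CellTiter-Glo luminescence in GeneBLAzer PPARg UAS-bla HEK293H cells. These cells had been exposed 17 h at 37 C to compounds together with rosiglitazone at 50 nM final, with the beta-lactamase readout taken in the same wells.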
row,Compound,Potency
1,Oc1ccc(N=Nc2ccccc2)cc1,inactive
2,CCCCCCCCCCCCCCCCCC[N+](C)(C)Cc1ccccc1,44.1 µM (active)
3,Oc1ccc(C2(c3ccc(O)cc3)CC3CC2C2CCCC32)cc1 (stereo unspecified),26.5 µM (active)
4,COc1cc(-c2ccc(N=C=O)c(OC)c2)ccc1N=C=O,inactive
5,Cc1nc(-c2ccc3c(c2)CCN(CCC2CCC(NC(=O)/C=C/c4ccc(F)cc4)CC2)CC3)no1 (stereo unspecified),inactive
6,CC[C@H]1O[C@]2(CC[C@@H]1C)C[C@@H]1C[C@@H](C/C=C(\C)C[C@@H](C)/C=C/C=C3\CO[C@@H]4[C@H](O)C(C)=C[C@@H](C(=O)O1)[C@]34O)O2,19.3 µM (active)
7,NC(=O)NS(=O)(=O)c1ccc(N)cc1,inactive
8,CCC1OCC(COc2ccc(Oc3ccccc3)cc2)O1 (stereo unspecified),inactive
9,CCN(C(=O)c1cc(C)cc(OC[C@H](C)Nc2ccncc2)c1)C(C)C,inactive
10,CCOC(=O)O[C@H](C)OC(=O)c1ccc2c(c1)cc(C(=O)NC1CCN(C(C)C)CC1)n2Cc1cc(-c2ccc(Cl)s2)on1,10.2 µM (active)
11,OCCCCCCCCCCCCBr,inactive
12,CCCCCCCCn1sc(Cl)c(Cl)c1=O,21.9 µM (active)
13,CCCC(=O)OC[C@@H](OC(=O)CCC)[C@@H](OC(=O)CCC)[C@H](Cn1c2nc(=O)[nH]c(=O)c-2nc2cc(C)c(C)cc21)OC(=O)CCC,inactive
14,O=[N+]([O-])c1ccccc1Nc1ccccc1,inactive
15,O=C1C=CC(=O)N1c1ccc(Cc2ccc(N3C(=O)C=CC3=O)cc2)cc1,13.8 µM (active)
16,CSc1ccc(/C=C2/C(C)=C(CC(=O)O)c3cc(F)ccc32)cc1,inactive
17,O=C(OCC1CO1)C1CCCCC1C(=O)OCC1CO1 (stereo unspecified),inactive
18,O=C1C=CC(=O)N1,25.2 µM (active)
19,CCCCCCCCCCn1cc[n+](CCCCCCCCCC)c1C,6.93 µM (active)
20,CC(=O)SC[C@@H](Cc1ccccc1)C(=O)NCC(=O)OCc1ccccc1,inactive
21,N=C1N=C(N)c2cc3ccccc3cc21,54.9 µM (active)
22,CCC1=C[C@@H]2CN(C1)Cc1c([nH]c3ccccc13)[C@@](C(=O)OC)(c1cc3c(cc1OC)N(C)[C@H]1[C@@](O)(C(=O)OC)[C@H](OC(C)=O)[C@]4(CC)C=CCN5CC[C@]31[C@@H]54)C2,inactive
23,O=C(Nc1ccc(Oc2ccc(Cl)cc2)c(Cl)c1)c1cc(I)cc(I)c1O,5.31 µM (active)
24,CNc1ccc(O)cc1,43.6 µM (active)

# Tested on: not listed separately
# Assay: qHTS assay for small molecule agonists of the antioxidant response element (ARE) signaling pathway (AID 743202; active = well fitted activation curve with a large enough effect in the signal ratio in the repeat runs, not every such curve was filed as active; the % refers to the signal ratio)
# Conditions: HepG2 ARE-bla reporter, beta-lactamase FRET, 16 h; series mostly up to 73.3 µM
# Procedure, shortened: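 An ARE-responsive beta-lactamase gene stably integrated in HepG2 cells serves as reporter. After 5 h plating and 16 h compound incubation at 37 C, fluorescence of the B/G FRET substrate was measured.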
row,Compound,Potency
1,NC(=O)NS(=O)(=O)c1ccc(N)cc1,inactive
2,CCC1OCC(COc2ccc(Oc3ccccc3)cc2)O1 (stereo unspecified),61.1 µM (active)
3,O=[N+]([O-])c1ccccc1Nc1ccccc1,inactive
4,O=C(O)c1c(Cl)cccc1Cl,inactive
5,O=C(OCC1CO1)C1CCCCC1C(=O)OCC1CO1 (stereo unspecified),48.6 µM (active)
6,CC(=O)SC[C@@H](Cc1ccccc1)C(=O)NCC(=O)OCc1ccccc1,inactive

# Tested on: not listed separately
# Assay: qHTS assay for small molecule agonists of the antioxidant response element (ARE) signaling pathway - cell viability counter screen (AID 743203); note: nearly all actives have a fitted effect of over 55% in size
# Conditions: ARE-bla HepG2 viability, CellTiter-Glo luminescence, 16 h; series mostly up to 73.3 µM
# Procedure, shortened: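 Compounds in DMSO were pinned onto ARE-bla HepG2 cells plated 5 hrs earlier at 2,000 cells/well. Sixteen hours later at 37C/5% CO2, CellTiter-Glo was added and luminescence measured after 30 min at room temperature.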
row,Compound,Potency
1,Oc1ccc(N=Nc2ccccc2)cc1,inactive
2,CCCCCCCCCCCCCCCCCC[N+](C)(C)Cc1ccccc1,19.5 µM (active)
3,CC1=C(/C=C/C(C)=C/C=C/C(C)=C/C=O)C(C)(C)CCC1,60.8 µM (active)
4,Oc1ccc(C2(c3ccc(O)cc3)CC3CC2C2CCCC32)cc1 (stereo unspecified),58.7 µM (active)
5,COc1cc(-c2ccc(N=C=O)c(OC)c2)ccc1N=C=O,inactive
6,Cc1nc(-c2ccc3c(c2)CCN(CCC2CCC(NC(=O)/C=C/c4ccc(F)cc4)CC2)CC3)no1 (stereo unspecified),inactive
7,CC[C@H]1O[C@]2(CC[C@@H]1C)C[C@@H]1C[C@@H](C/C=C(\C)C[C@@H](C)/C=C/C=C3\CO[C@@H]4[C@H](O)C(C)=C[C@@H](C(=O)O1)[C@]34O)O2,21.5 µM (active)
8,NC(=O)NS(=O)(=O)c1ccc(N)cc1,inactive
9,Cc1cc(O)c(C(C)(C)C)cc1Sc1cc(C(C)(C)C)c(O)cc1C,7.68 µM (active)
10,CCC1OCC(COc2ccc(Oc3ccccc3)cc2)O1 (stereo unspecified),inactive
11,CCN(C(=O)c1cc(C)cc(OC[C@H](C)Nc2ccncc2)c1)C(C)C,inactive
12,CCOC(=O)O[C@H](C)OC(=O)c1ccc2c(c1)cc(C(=O)NC1CCN(C(C)C)CC1)n2Cc1cc(-c2ccc(Cl)s2)on1,22.7 µM (active)
13,OCCCCCCCCCCCCBr,inactive
14,Oc1ccc2cc(SSc3ccc4cc(O)ccc4c3)ccc2c1,inactive
15,CCCCCCCCn1sc(Cl)c(Cl)c1=O,4.33 µM (active)
16,CCCC(=O)OC[C@@H](OC(=O)CCC)[C@@H](OC(=O)CCC)[C@H](Cn1c2nc(=O)[nH]c(=O)c-2nc2cc(C)c(C)cc21)OC(=O)CCC,26.6 µM (active)
17,O=[N+]([O-])c1ccccc1Nc1ccccc1,inactive
18,Cc1cc(O)c(Cl)c(C)c1Cl,30.6 µM (active)
19,O=C1C=CC(=O)N1c1ccc(Cc2ccc(N3C(=O)C=CC3=O)cc2)cc1,17.2 µM (active)
20,CNCc1cc(F)ccc1Oc1ccc(Cl)c(Cl)c1,61.1 µM (active)
21,O=C(O)c1c(Cl)cccc1Cl,inactive
22,Cc1cc(O)c(C(C)(C)C)cc1C(C)(C)C,54.5 µM (active)
23,CSc1ccc(/C=C2/C(C)=C(CC(=O)O)c3cc(F)ccc32)cc1,inactive
24,O=C(OCC1CO1)C1CCCCC1C(=O)OCC1CO1 (stereo unspecified),inactive
25,O=C1C=CC(=O)N1,62.8 µM (active)
26,CCCCCCCCCCn1cc[n+](CCCCCCCCCC)c1C,19.4 µM (active)
27,CCC(Cl)C(Cl)C(Cl)CC(Cl)C(Cl)C(C)Cl (stereo unspecified),inactive
28,CC(=O)SC[C@@H](Cc1ccccc1)C(=O)NCC(=O)OCc1ccccc1,inactive
29,N=C1N=C(N)c2cc3ccccc3cc21,43.3 µM (active)
